From ChEMBL document CHEMBL4513216, “Probing the Open Global Health Chemical Diversity Library for Multistage-Active Starting Points for Next-Generation Antimalarials” (ACS Infect Dis, 2020) come the findings set out here.

In all, about 69,000 compounds went through this assay and about 8,600 (12%) showed an effect of 50% or more. For the sample, strong results were picked, then their nearest neighbours and some compounds at random.

For the assay, the system named is Plasmodium berghei. The assay is described as follows: Screen against P. berghei liver stage (PbLuc), transformed with Luciferase, at 10uM. Format: functional, HepG2. The settings on record: tested at 10 uM.
`Cc1nn(-c2ccccc2)c2c1C(c1ccc(C(=O)O)cc1)CC(=O)N2` (stereo not drawn): the INHIBITION was found to be 32.7%.

With `Cc1ccc(-n2nc(C)c3c2NC(=O)CC3c2cnc(N)s2)cc1` (stereo not drawn), the INHIBITION was 62.6%.

With `CCn1ncc(S(=O)(=O)N[C@@H]2CCC[C@@H](n3ccnc3)[C@@H]2O)c1C`, the INHIBITION came out at 28.7%.

As to `COCCCNc1cc(C)nn2cnnc12`, the INHIBITION is 3.35%.

For `CC(C)C(C)(CNC(=O)OC(C)(C)C)NC(=O)c1cnccn1` (stereo not drawn), the INHIBITION amounted to 0.705%.

Regarding `CCC(CC)(CNC(=O)OC(C)(C)C)NC(=O)c1cnccn1`, the INHIBITION came to 67.4%.

In the case of `CC(C)CC(C)(CNC(=O)c1cnccn1)NC(=O)c1cnccn1` (stereo not drawn), the INHIBITION is reported as 25.4%.

For the molecule `Cn1ccc(C(=O)N2CCCC2c2cc[nH]n2)n1` (stereo not drawn), the INHIBITION was 21.925%.

As to `Cc1nn(C)c(N2CCOCC2)c1CNC1CCN(C2CC2)CC1`, the INHIBITION is -21.7%.

Take `NC(=O)NC(=O)CNc1cccc(C(=O)c2ccccc2)c1`: the INHIBITION stood at 0.0459%.

As to `CCN1CCN(S(=O)(=O)c2cc(Cl)c(Cl)cc2C)CC1`, the INHIBITION was 61.8%.

Regarding `CCN1CCN(S(=O)(=O)c2ncn(C)c2Cl)CC1`, the INHIBITION was -10.4%.

As for `CCN1CCN(S(=O)(=O)c2cc(C)c(Cl)cc2Cl)CC1`, the INHIBITION worked out at 43.5%.

Regarding `CCN1CCN(S(=O)(=O)c2ccc(Cc3cc(C)n[nH]c3=O)cc2)CC1`, the INHIBITION was 9.96%.

With `CCN1CCN(S(=O)(=O)c2cc(C)c(C)cc2Br)CC1`, the INHIBITION is given as 66.5%.

Consider `CCN1CCN(S(=O)(=O)c2cc(C)c(Cl)cc2C)CC1`, for which the INHIBITION was determined as 49.7%.

As for `CN(C)S(=O)(=O)c1ccc(CNC(=O)C2CC(=O)N(C(C)(C)C)C2)cc1` (stereo not drawn), the INHIBITION is -3.305%.

Turning to `CN(C)C(=O)CN1CCC(c2nnc(Cn3cccn3)n2C2CC2)CC1`, the INHIBITION is given as 16.3%.

On to `CN1[C@H](CN2CCCC2)C[C@@H]2CN(C(=O)c3cnccn3)CC[C@@H]21`, for which the INHIBITION was determined as 18.6%.

Consider `Cc1nc(C2CCN(c3ccccc3)CC2)no1`, for which the INHIBITION is 32.8%.

As for `Cc1noc(C2CCN(C(=O)c3ccc(C(F)(F)F)nc3)CC2)n1`, the INHIBITION was -34.025%.

For `Cc1noc(C2CCN(C(=O)c3ccc(N(C)C)nc3)CC2)n1`, the INHIBITION was 6.92%.

In the case of `Cc1noc(C2CCN(C(=O)c3ccc(NC4CC4)nc3)CC2)n1`, the INHIBITION was 59.7%.

With `CCCc1ccc2oc(C(=O)N3CCC(O)CC3)c(C)c2c1`, the INHIBITION is 2.7%.

On to `CSc1ccc(Cl)c(C(=O)N2CCCC(CNS(C)(=O)=O)C2)c1` (stereo not drawn), for which the INHIBITION came to 41.4%.

As for `COc1ccccc1OCC(=O)NS(=O)(=O)c1cccnc1`, the INHIBITION stood at 29.8%.

For `Cc1cc2nc(SCC(=O)N3CCOCC3)n(C(C)C)c(=O)c2[nH]1`, the INHIBITION was 47.4%.

As to `CCn1c(SCC(=O)N2CCOCC2)nc2cc(C)[nH]c2c1=O`, the INHIBITION is listed as 2.69%.

As for `CCC(C)n1c(SCC(=O)N2CCOCC2)nc2cc(C)[nH]c2c1=O` (stereo not drawn), the INHIBITION was determined as 57.3%.

Regarding `COc1cc(/C=C/c2ncc(C(=O)O)s2)cc(Cl)c1O`, the INHIBITION was -20.9%.

For the molecule `Cn1ccnc1CN1CCN(Cc2ccccc2)[C@@H]2CS(=O)(=O)C[C@@H]21`, the INHIBITION worked out at 46.7%.

With `Cc1occc1C(=O)NCc1cccnc1N(C)C`, the INHIBITION is on record as 33.15%.

As for `CC(C)(C)C(Cn1cccn1)NC(=O)c1ccco1` (stereo not drawn), the INHIBITION was found to be 35.2%.

In the case of `NC(=O)CCn1cc(CNCCCc2ccccc2O)c2ccccc21`, the INHIBITION turned out to be 88.5%.

In the case of `Cn1nnc2c1CCN(Cc1ccccc1)C2COCC1CC1` (stereo not drawn), the INHIBITION worked out at 33.5%.

For `CCN1CCOCC12CCN(C(=O)C1CCCC1)CC2`, the INHIBITION is -7.28%.

For `CC(=O)N1CCCC(C(=O)N2CCN(Cc3cc(C)on3)CC2)C1` (stereo not drawn), the INHIBITION turned out to be 71.2%.

On to `COCCN1C[C@@H]2CN(Cc3cccc(F)c3)CCC[C@]2(C(=O)O)C1`, for which the INHIBITION is recorded as -1.64%.

For the molecule `Cc1cncc(CN2CC[C@@](O)(CNC(=O)c3c[nH]cn3)[C@H](O)C2)c1`, the INHIBITION was 32.7%.

Turning to `O=C(NCc1cccnc1-n1cncn1)c1ccc2c(c1)CCO2`, the INHIBITION is -0.113%.

Take `Cn1cc(CCC(=O)N2CCCN(c3ncccc3C#N)CC2)cn1`: the INHIBITION is given as 37.4%.

Turning to `NC(=O)NC(CC(=O)N1CCc2sccc2C1)c1cccc(Br)c1` (stereo not drawn), the INHIBITION is on record as 14.9%.

For the molecule `CC(C)(C)c1nc(CN2CCC(c3nc4cc(Cl)ccc4o3)CC2)no1`, the INHIBITION is given as 56.9%.

In the case of `Cc1cc(OC(F)F)c(C(=O)N2CCN(C3CC3)CC2)s1`, the INHIBITION is recorded as -3.47%.

In the case of `OC1CCN([C@@H]2CCN(c3nc(-c4ccccc4)no3)C[C@H]2O)CC1`, the INHIBITION was found to be 69.8%.

On to `Cn1ccnc1CN1C[C@@H]2OCCN(c3ncccn3)[C@@H]2C1`, for which the INHIBITION is 28.7%.

On to `Cc1nc(C)c(C(=O)N2CCc3c(C)cccc32)o1`, for which the INHIBITION stood at 5.91%.

Take `CNC(=O)CN1CCCC12CCN(C(=O)c1ccccc1F)CC2`: the INHIBITION is -35.6%.

Turning to `N#Cc1ccccc1C(=O)Nc1cccc(CN2CCC(CO)CC2)c1`, the INHIBITION was determined as -43.1%.

As to `CCCn1nccc1NC(=O)CN1CCc2c(nc(C3CC3)n2C)C1`, the INHIBITION is on record as 5.7%.

As to `CCN1CC[C@@]2(C(=O)Nc3ccccc3)CCN(S(C)(=O)=O)CC[C@@H]12`, the INHIBITION was 35.8%.

Take `CC1CN(CCC(=O)NCCc2cccnc2)Cc2ccccc2O1` (stereo not drawn): the INHIBITION is reported as 26.1%.

As to `Cc1nonc1C(=O)N1CCCC(c2ncncc2-c2ccncc2)C1` (stereo not drawn), the INHIBITION is recorded as 42.1%.

In the case of `c1coc(CN2CC[C@@H]3O[C@@H](COCC4CCOCC4)CC[C@@H]32)c1`, the INHIBITION is -30%.

As for `Cc1cc(NC(=O)NCc2ccc(C)s2)no1`, the INHIBITION is listed as 56.8%.

In the case of `COCC(=O)N(C)Cc1nc(N2CCCC2)ncc1-c1ccncc1`, the INHIBITION came out at 52%.

On to `CN1CCN(C2COC3(CCN(CC4CC4)CC3)C2)CC1` (stereo not drawn), for which the INHIBITION was determined as -30.1%.

Take `CCN(CC)C1CCN(c2ncnc3c2CCN(C(=O)C2CC2)C3)C1` (stereo not drawn): the INHIBITION is on record as 64.5%.
